# Laboratory results as given in PubChem BioAssay (EPA / NIEHS).
# Several values for one entry are separate records, joined by “and”; a condition that tells them apart may be missing. Equal values may be shown once. Results filed as inconclusive are left out. The source holds several records for some structures; these can differ, active in one and inactive in another. Activity calls are given as the source filed them. Rule for the calls, unless noted: active = hit-call score of the fitted dose curve at least 0.9, where 1 is the maximum; inactive = score below 0.9.
# Experiments:
# [1] = CCTE_Simmons_MITO_basal_resp_rate: CCTE's HepG2 Seahorse XF Respirometric Screening Assay at Basal Respiratory State, Simmons Lab (AID 2284001); settings: actives raise or lower the signal
# Summary of the method: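 Basal-phase OCR of HepG2 cells on a Seahorse XF96, analysed by bidirectional fit relative to DMSO vehicle; chemicals at 7 concentrations, 125 nM–100 uM final; three biological replicates; fenpyroximate and 2,4-dinitrophenol positive controls.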
# [2] = CCTE_Simmons_MITO_max_resp_rate: CCTE's HepG2 Seahorse XF Respirometric Screening Assay at Maximal Respiratory State [uncoupled], Simmons Lab (AID 2284002); settings: actives raise or lower the signal
# Summary of the method: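 Maximal (FCCP-uncoupled) respiration rate in HepG2, from Seahorse kinetic OCR over 72 min at 6 min cycles. Compounds at 125 nM–100 uM final, 7 points, three biological replicates; both directions fit relative to DMSO.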
# [3] = CCTE_Simmons_MITO_inhib_resp_rate: CCTE's HepG2 Seahorse XF Respirometric Screening Assay at Inhibited Respiratory State [full ETC block], Simmons Lab (AID 2284006); settings: actives raise or lower the signal
# Summary of the method: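 This endpoint is the respiration rate remaining after rotenone/antimycin A block, in HepG2 cells on a Seahorse XF96. Chemicals spanned 125 nM–100 uM final, in three biological replicates. OCR was read every 6 minutes for 72 minutes and compared with DMSO vehicle.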
# [4] = CCTE_Simmons_MITO_viability: CellTiter-Glo Viability Assessment for CCTE's HepG2 Seahorse XF Respirometric Screening Assay [post-hoc], Simmons Lab (AID 2284007; active = hit-call score of the fitted dose curve at least 0.9, where 1 is the maximum;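 for AC50: cells exposed to chemical for 90 min before the ATP read; actives lower ATP signal relative to DMSO baseline meaning reduced viability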)
# Summary of the method: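 Luciferase-coupled ATP read-out after the Seahorse run: HepG2 cells treated 90 minutes with test chemical, 7-point series of 125 nM–100 uM final, in triplicate biological runs. Vehicle DMSO; dichlone as positive control over 8 concentrations.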
# [5] = CCTE_Shafer_MEA_acute_spike_number: CCTE's Neural Acute Assay for Total Number of Spikes, Shafer Lab (AID 2284008);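 for AC50: curve fitted for decrease in spike count so AC50 reflects inhibitors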
# Summary of the method: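 Total spike count from 40 min recordings before and during compound exposure (0.03-40 uM), given as per-well percent change. Cortical cultures from rat, DIV 13 or 15, 37 C; adaptive detection threshold 8x rms noise.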
# [6] = CCTE_Shafer_MEA_acute_firing_rate_mean: CCTE's Neural Acute Assay for Mean Firing Rate, Shafer Lab (AID 2284009);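 note: analyzed for loss of signal so actives lower firing rate relative to DMSO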
# Summary of the method: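 Rat cortical neuron cultures matured to DIV 13 or 15, equilibrated 20 min at 37 C, then recorded 40 min for baseline. Compound (0.03-40 uM) added and a further 40 min recorded; percent change in mean firing rate calculated per well.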
# [7] = CCTE_Harrill_HTTr_Viability_MCF7: CCTE's 6-hour Cell Viability Assessment for the High-Throughput Transcriptomics (HTTr) Platform, in MCF-7 cells cultured in DMEM + 10% fetal bovine serum, Harrill Lab (AID 2284010)
# Summary of the method: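 Propidium iodide exclusion, imaged by high-content analysis, gauged viability after a six-hour exposure across eight concentrations. Cells were MCF-7 grown in DMEM with 10% fetal bovine serum; fits run in both directions against DMSO.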
# [8] = CCTE_Harrill_HTTr_Apoptosis_MCF7: CCTE's 6-hour Apoptosis Assessment for the High-Throughput Transcriptomics (HTTr) Platform, in MCF-7 cells cultured in DMEM + 10% fetal bovine serum, Harrill Lab (AID 2284011)
# Summary of the method: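 High-content imaging of CellEvent Caspase 3/7 Green signal follows a six-hour exposure, with eight concentrations per chemical. MCF-7 cells grown in DMEM plus 10% fetal bovine serum; activity fitted in both directions against DMSO.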
# [9] = CCTE_Shafer_MEA_acute_burst_number: CCTE's Neural Acute Assay for Single-Electrode Bursts, Shafer Lab (AID 2284013)
# Summary of the method: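 Percent change in single-electrode burst number per well, from 40-min recordings taken before and after adding compound (0.03-40 uM) to primary rat cortical neurons on MEA plates at DIV 13 or 15, 37 C.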
# [10] = CCTE_Shafer_MEA_acute_burst_duration_mean: CCTE's Neural Acute Assay for Mean Burst Duration, Shafer Lab (AID 2284014);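 note: hits are decreases in mean burst duration relative to DMSO controls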
# Summary of the method: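 Rat cortical cultures, DIV 13/15; 40 min baseline, then 40 min with compound (0.03-40 uM), 37 C. Spikes: 300-5000 Hz band-pass, 8x rms threshold. Read-out: % change in mean single-electrode burst duration, DMSO-referenced, loss direction.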
# [11] = CCTE_Shafer_MEA_acute_interburst_interval_mean: CCTE's Neural Acute Assay for Mean Interburst Interval, Shafer Lab (AID 2284016);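 note: percent change of mean interburst interval versus each well's own pre-dose baseline; curves fitted for decrease in interburst interval relative to DMSO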
# Summary of the method: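 MEA recording of spontaneous network bursting in primary rat cortical cultures; mean interburst interval was compared before and after a 40-min compound exposure (0.03-40 uM) and expressed as percent change, relative to DMSO.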
# [12] = CCTE_Shafer_MEA_acute_burst_percentage_mean: CCTE's Neural Acute Assay for Percentage of Spikes in a Burst, Shafer Lab (AID 2284017);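 for AC50: curve fitted for loss of signal so potency reflects decreased burst percentage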
# Summary of the method: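 Compounds were tested at 0.03-40 uM on primary rat cortical neuron networks grown over microelectrodes, with at least three wells per compound. Spontaneous firing was recorded for 40 min before and 40 min after dosing, and the change in burst percentage was computed per well.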
# [13] = CCTE_Shafer_MEA_acute_burst_percentage_std: CCTE's Neural Acute Assay for Standard Deviation of Burst Percentage, Shafer Lab (AID 2284018);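 note: fitted in the negative direction so actives lower burst percentage SD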
# Summary of the method: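 Rat primary cortical neurons on 48-well MEAs, DIV 13 or 15, 37 C. 40-min baseline then 40-min recording with compound (0.03-40 uM); well-level SD of per-electrode burst spike percentage, expressed as percent change from baseline.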
# [14] = CCTE_Shafer_MEA_acute_per_network_burst_spike_number_mean: CCTE's Neural Acute Assay for Average Number of Spikes in a Network Burst, Shafer Lab (AID 2284019);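 for AC50: curve fitted for loss of signal so actives reduce spikes per network burst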
# Summary of the method: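 Rat cortical cultures, DIV 13/15; spike threshold 8x rms noise, 300-5000 Hz band-pass, 12.5 kHz sampling; wells need >/= 10 active electrodes. Compound 0.03-40 uM, 40 min, 37 C; % change vs own baseline, DMSO negative control.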
# [15] = CCTE_Shafer_MEA_acute_per_network_burst_spike_number_std: CCTE's Neural Acute Assay for Standard Deviation of Number of Spikes in a Network Burst, Shafer Lab (AID 2284020);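 note: fitted for decrease in spike-number SD versus DMSO so actives lower it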
# Summary of the method: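 Rat cortical cultures, DIV 13/15, 37 C; 20-min stabilisation, 40-min baseline, compound 0.03-40 uM, 40-min re-record. Spikes detected at 8x rms noise (300-5000 Hz band-pass). Readout: % change from baseline in per-burst spike-number SD.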
# [16] = CCTE_Shafer_MEA_acute_cross_correlation_area: CCTE's Neural Acute Assay for Area of Cross Correlation, Shafer Lab (AID 2284024);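 note: area under pooled inter-electrode spike cross-correlation near zero lag as percent change from own baseline; curves fitted for loss of cross-correlation area so actives lower synchrony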
# Summary of the method: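 Percent change in well-wide cross-correlation area (window around zero lag) between 40 min baseline and 40 min post-compound recordings, 37 C; rat cortical cultures on MEA at DIV 13 or 15, dosed 0.03-40 uM, wells needing >/= 10 active electrodes.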
# [17] = CCTE_Shafer_MEA_acute_cross_correlation_HWHM: CCTE's Neural Acute Assay for Cross Correlation at Half Width at Half Maximum, Shafer Lab (AID 2284026);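 note: percent change per well from pre-dose baseline in spike cross-correlogram half width; hits are a decrease in cross-correlogram half width relative to DMSO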
# Summary of the method: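 Per-well percent change in cross-correlogram half width at half maximum, derived from 40-min recordings before and after compound (0.03-40 uM) at 37 C. Cultures were rat cortical neurons, DIV 13 or 15, with adaptive spike detection at 8x rms.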
# [18] = CCTE_Harrill_HTTr_CellCount_MCF7: CCTE's Cell Proliferation Assessment for the High-Throughput Transcriptomics (HTTr) Platform, Harrill Lab (AID 2284012; active = hit-call score of the fitted dose curve at least 0.9, where 1 is the maximum;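 note: cells exposed to compound for six hours; intended direction is loss of nuclei count meaning fewer cells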)
# Summary of the method: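 Cell count from high-content imaging of Hoechst-labeled nuclei serves as viability/growth readout. Chemicals were applied to MCF-7 cells in eight concentrations for six hours, with fitting in both directions relative to DMSO.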
# [19] = target: Estrogen receptor (Homo sapiens) (UniProt P03372); test: CCTE_Deisenroth_AIME_96WELL_LUC_Active: CCTE's 96-well Estrogen Receptor Transactivation Assay with AIME metabolic competence (ERTA luciferase; metabolism positive), Deisenroth Lab (AID 2284023; active = hit-call score of the fitted dose curve at least 0.9, where 1 is the maximum)
# Estrogen receptor (Homo sapiens), sequence (P03372 whole entry, looked up): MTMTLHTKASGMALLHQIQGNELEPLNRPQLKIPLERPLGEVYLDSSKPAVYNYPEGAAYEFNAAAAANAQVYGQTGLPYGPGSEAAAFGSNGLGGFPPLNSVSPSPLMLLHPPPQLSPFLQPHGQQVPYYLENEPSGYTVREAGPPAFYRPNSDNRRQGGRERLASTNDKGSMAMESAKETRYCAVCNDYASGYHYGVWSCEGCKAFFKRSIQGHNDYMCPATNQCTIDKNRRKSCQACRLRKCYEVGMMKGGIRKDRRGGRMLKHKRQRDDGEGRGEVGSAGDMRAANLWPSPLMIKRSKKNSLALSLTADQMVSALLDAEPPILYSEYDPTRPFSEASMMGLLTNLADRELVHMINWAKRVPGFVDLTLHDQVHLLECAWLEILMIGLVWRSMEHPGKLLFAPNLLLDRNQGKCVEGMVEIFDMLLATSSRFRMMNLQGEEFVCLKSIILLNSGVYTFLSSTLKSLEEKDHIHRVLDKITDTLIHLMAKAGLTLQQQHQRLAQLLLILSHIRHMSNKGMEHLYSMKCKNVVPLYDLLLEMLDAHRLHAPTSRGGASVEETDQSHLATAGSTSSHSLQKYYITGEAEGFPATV
# Summary of the method: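 Metabolism-positive mode: induced rat hepatic S9 in alginate microspheres conditions test solutions (0.002 - 200 uM, 10 points) for 2 hours. VM7Luc4E2 ER luciferase reporter cells then exposed 24 h; positive-direction fit against 17beta-estradiol, n=4 typical.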
# [20] = target: Estrogen receptor (Homo sapiens) (UniProt P03372); test: CCTE_Deisenroth_AIME_96WELL_LUC_Inactive: CCTE's 96-well Estrogen Receptor Transactivation Assay without AIME metabolic competence (ERTA luciferase; metabolism negative), Deisenroth Lab (AID 2284025; active = hit-call score of the fitted dose curve at least 0.9, where 1 is the maximum)
# Summary of the method: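 Metabolism-negative arm: chemicals (0.002–200 uM, 10 points) incubated 2 h with alginate-water microspheres, then medium moved onto VM7Luc4E2 cells for 24 h luciferase read-out. Positive direction vs 17beta-estradiol; n≥4 experiments.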
structure (smiles),measurement,setting,value
COC(=O)N(OC)c1ccccc1COc1ccn(-c2ccc(Cl)cc2)n1,AC50,[1],2.05 µM (active)
same,AC50,[2],1.7 µM (active)
same,AC50,[3],1.69 µM (active)
same,outcome,[4],inactive
same,AC50,[5],78.1 nM (active)
same,AC50,[6],78.3 nM (active)
same,outcome,[7],inactive
same,outcome,[8],inactive
same,AC50,[9],0.0942 µM (active)
same,outcome,[10],inactive
same,outcome,[11],inactive
same,AC50,[12],976 nM (active)
same,AC50,[13],76.5 nM (active)
same,outcome,[14],inactive
same,outcome,[15],inactive
same,AC50,[16],0.0374 µM (active)
same,AC50,[17],1.62 µM (active)
CC(C)Oc1cc(-n2nc(C(C)(C)C)oc2=O)c(Cl)cc1Cl,outcome,[1],inactive
same,outcome,[2],inactive
same,outcome,[3],inactive
same,outcome,[4],inactive
same,outcome,[5],inactive
same,outcome,[6],inactive
same,outcome,[7],inactive
same,outcome,[8],inactive
same,outcome,[18],inactive
same,outcome,[9],inactive
same,outcome,[10],inactive
same,AC50,[11],4.16 µM (active)
same,outcome,[12],inactive
same,outcome,[13],inactive
same,outcome,[14],inactive
same,outcome,[15],inactive
same,outcome,[16],inactive
same,outcome,[17],inactive
COP(=S)(OC)Oc1nc(Cl)c(Cl)cc1Cl,outcome,[1],inactive
same,outcome,[2],inactive
same,outcome,[3],inactive
same,AC50,[4],19.8 µM (active)
same,outcome,[5],inactive
same,outcome,[6],inactive
same,outcome,[7],inactive
same,outcome,[8],inactive
same,outcome,[18],inactive
same,outcome,[9],inactive
same,outcome,[10],inactive
same,outcome,[11],inactive
same,AC50,[12],102 nM (active)
same,outcome,[13],inactive
same,outcome,[14],inactive
same,AC50,[15],0.358 µM (active)
same,outcome,[16],inactive
same,outcome,[17],inactive
CCc1nn(C)c(C(=O)NCc2ccc(C(C)(C)C)cc2)c1Cl,AC50,[1],0.928 µM (active)
same,AC50,[2],0.496 µM (active)
same,outcome,[3],inactive
same,AC50,[4],0.217 µM (active)
same,outcome,[7],inactive
same,outcome,[8],inactive
N#Cc1nn(-c2c(Cl)cc(C(F)(F)F)cc2Cl)c(N)c1S(=O)C(F)(F)F (stereo unspecified),outcome,[1],inactive
same,outcome,[2],inactive
same,outcome,[3],inactive
same,outcome,[4],inactive
same,AC50,[5],10.3 µM (active) and 9.11 µM (active)
same,AC50,[6],10.3 µM (active) and 9.11 µM (active)
same,outcome,[7],inactive
same,outcome,[8],inactive
same,outcome,[18],inactive
same,outcome,[9],inactive
same,outcome,[10],inactive
same,AC50,[11],8.32 µM (active)
same,outcome,[11],inactive
same,AC50,[12],33.4 µM (active) and 24.2 µM (active)
same,AC50,[13],36.5 µM (active) and 3.5 µM (active)
same,AC50,[14],1.59 µM (active) and 666 nM (active)
same,outcome,[15],inactive
same,outcome,[16],inactive
same,AC50,[17],13.3 µM (active) and 24.6 µM (active)
N#CC(CCc1ccc(Cl)cc1)(Cn1cncn1)c1ccccc1 (stereo unspecified),outcome,[1],inactive
same,outcome,[2],inactive
same,outcome,[3],inactive
same,outcome,[4],inactive
same,outcome,[5],inactive
same,outcome,[6],inactive
same,outcome,[7],inactive
same,outcome,[8],inactive
same,outcome,[18],inactive
same,outcome,[9],inactive
same,outcome,[10],inactive
same,outcome,[11],inactive
same,outcome,[12],inactive
same,outcome,[13],inactive
same,outcome,[14],inactive
same,outcome,[15],inactive
same,outcome,[16],inactive
same,outcome,[17],inactive
Oc1ccccc1-c1ccccc1,outcome,[1],inactive
same,outcome,[2],inactive
same,outcome,[3],inactive
same,outcome,[7],inactive
same,outcome,[8],inactive
same,outcome,[18],inactive
same,AC50,[19],68.8 µM (active)
same,AC50,[20],58.3 µM (active)
CCCN(CCC)c1c([N+](=O)[O-])cc(S(N)(=O)=O)cc1[N+](=O)[O-],AC50,[1],30.7 µM (active)
same,outcome,[1],inactive
same,AC50,[2],34 µM (active)
same,outcome,[2],inactive
same,outcome,[3],inactive
same,outcome,[4],inactive
same,AC50,[5],4910 nM (active)
same,AC50,[6],4910 nM (active)
same,outcome,[7],inactive
same,outcome,[8],inactive
same,outcome,[18],inactive
same,AC50,[9],4.69 µM (active)
same,outcome,[10],inactive
same,AC50,[11],5 µM (active)
same,AC50,[12],5000 nM (active)
same,outcome,[13],inactive
same,outcome,[14],inactive
same,outcome,[15],inactive
same,outcome,[16],inactive
same,AC50,[17],10.5 µM (active)
CON(C)C(=O)Nc1ccc(Cl)c(Cl)c1,AC50,[1],26.8 µM (active)
same,outcome,[2],inactive
same,outcome,[3],inactive
same,outcome,[4],inactive
same,outcome,[5],inactive
same,outcome,[6],inactive
same,outcome,[7],inactive
same,outcome,[8],inactive
same,outcome,[9],inactive
same,outcome,[10],inactive
same,outcome,[11],inactive
same,AC50,[12],8540 nM (active)
same,AC50,[13],649 nM (active)
same,outcome,[14],inactive
same,outcome,[15],inactive
same,outcome,[16],inactive
same,AC50,[17],6.23 µM (active)
